# An excerpt weighted towards active compounds, which were near 19% of everything screened.
# HT1080NT lethal: kills 2HG-producing HT-1080-NT fibrosarcoma cells; Potency, µM (highest dose often 46.1 µM), without a hit: top-dose activity, negative = less viability, hits mostly cytotoxic; HT-1080-NT fibrosarcoma viability, CellTiter-Glo ATP luminescence, 48 h; 360,000 tested, 1.6% active;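 note: NT is the 2HG producing partner of a matched IDH1 knockdown line; potency is the fitted concentration of half-maximal effect; 0% = DMSO-treated cells and -100% = media-only wells without cells; nearly all actives have a fitted effect of over 55% in size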
#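 Toxicity toward the 2HG-producing NT line was scored as %Activity, normalised to DMSO and no-cell wells, from CellTiter-Glo luminescence after 48 hours' treatment.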
# DT40 TDP1 CPT: DT40-hTDP1 cell growth loss with CPT. chicken DT40 Tdp1-/-;hTDP1 cells + 20 nM CPT, ATP luminescence, 48 h. Potency, µM (top dose mostly 46.2 µM), without a hit: at the top dose activity change, negative = growth inhibition, most hits filed as inhibitors. AID 686979. 420,000 tested, 12% active; note: potency is the fitted concentration of half-maximal effect; nearly all actives have a fitted effect of over 55% in size
#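 Cell growth measured by CellTiter-Glo luminescence after a minimum 48 h, 37 C compound exposure with 20 nM CPT in Tdp1-knockout DT40 cells stably expressing hTDP1, seeded 400/well; qHTS titration format.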
# uPA surface inh: inhibitors of cell surface uPA generation; cell surface uPA generation assay, qHTS; Potency, µM (series often up to 38.3 µM), without a hit: at the highest dose activity change, negative = inhibition, usual class: inhibitors; 330,000 tested, 0.31% active; active = well fitted inhibition curve with a large enough effect; inconclusive = small, poorly fitted or top-dose-only effect; inactive = no such curve, though single readings can be large or run the other way; tested in mouse RAW 264.7 cells; note: potency is the fitted concentration of half-maximal effect; nearly all actives have a fitted effect of over 55% in size
# HT1080 IDH1KD tx: toxicity to HT-1080 IDH1 knockdown cells (counter line); HT-1080 IDH1 knockdown viability, ATP luminescence, 48 h; Potency, µM (titrated, usually from 46.1 µM), for the others: at the highest dose activity, negative = toxicity, most hits filed as cytotoxic; 360,000 tested, 2% active;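 note: potency is the fitted concentration of half-maximal effect; 0% = DMSO wells and -100% = cell-free medium wells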
#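 Luminescent ATP read-out (CellTiter-Glo, 10 min at room temperature) after 48 h compound exposure at 37 °C gave viability of IDH1-knockdown HT-1080 cells. Activity was normalised to DMSO and cell-free wells, then fitted as concentration-response curves.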
# TDP1 cell noCPT: qHTS for Inhibitors of human tyrosyl-DNA phosphodiesterase 1 (TDP1): qHTS in cells in absence of CPT; DT40 Tdp1-/- hTDP1 cells, no CPT, ATP luminescence, 48 h; Potency, µM (highest dose often 46.2 µM), for inactives: at the top dose activity change, negative = growth inhibition, hits mostly inhibitors; 420,000 tested, 15% active; note: potency is the fitted concentration of half-maximal effect; nearly all actives have a fitted effect of over 55% in size
#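 DT40 Tdp1-/-;hTDP1 cells, no CPT (DMSO vehicle only), 400 cells/well; compounds pin-transferred; ≥48 hr, 37 °C; CellTiter-Glo 30 min RT dark, luminescence read.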
# IL-1B inflam inh: blocks inflammasome-driven IL-1 beta release. activity change, % at 57.5 µM. 360,000 tested, 4.7% active. THP-1 LPS/ATP IL-1B secretion, AlphaLISA, 16 h; active compounds read low; in the data active = activity change below about -50%; inconclusive = mostly about -30% to -49%
#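 THP-1 cells pretreated 1 hr with compounds (up to 57.5 uM final), then stimulated with LPS (250 ng/mL final) plus ATP (1.25 mM final); secreted IL-1B measured by AlphaLISA after 16 hr, decreased signal indicating inhibition.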
# Starred values were filed as active, the others as inactive; ? = inconclusive; / = no result shown; [ ] = dose if it differs, or a comment. Unless noted, calls come from the whole dose curve; as a rule, active = well fitted curve in the direction sought with a large enough effect; inconclusive = small, poorly fitted or top-dose-only effect, or another doubt; inactive = no such curve, though single readings can be large; an effect the other way counts as inactive or inconclusive. Unless noted, % is set by controls: 0 for no effect and ±100 for the full control effect.
SMILES,HT1080NT lethal,DT40 TDP1 CPT,uPA surface inh,HT1080 IDH1KD tx,TDP1 cell noCPT,IL-1B inflam inh
CC1=C(C(=O)N2CCOCC2)CC(CC(=O)NCCc2ccccn2)C(=O)N1Cc1ccc(C(C)(C)C)cc1 (configuration not stated),-5.5%,-23.8%,/,1.6%,-18.0%,26.4
COC(=O)c1cccc(NC(=S)NCCC2=CCCCC2)c1,-23.9%,11.6µM*,-6.2%,20.6µM*,10.3µM*,22.8
Cc1cccc(NC(=O)c2cc(N3CCOCC3)nc3ccccc23)c1,-0.7%,11.6µM*,-2.7%,0.0%,?,-22.5
O=C(NC1CCCC1)C1c2ccccc2OCC(=O)N1CCc1ccccc1 (configuration not stated),9.6%,-24.1%,/,3.6%,?,26.4
Cc1ccc(NC(=O)CSc2nnc(CSc3nc(C)cc(C)n3)n2Cc2ccco2)c(C)c1,-11.6%,-22.1%,3.3%,-8.0%,?,?
CCCCOc1ccc(C(=O)Nc2ccc(CN3CCOCC3)cc2)cc1,2.9%,13µM*,-19.2%,1.1%,?,-61.6*
CC1CN(CC(=O)Nc2cccc(C(=O)Nc3cccc(C(F)(F)F)c3)c2)CC(C)O1 (configuration not stated),-24.3%,23.1µM*,-3.7%,?,23.1µM*,-1.3
COc1ccc(C2NC(=O)N(C)C3=C2C(=O)N(c2ccc(F)cc2)C3)cc1 (configuration not stated),/,10.3%,/,/,-27.7%,/
O=C(O)c1ccn(CSc2cc(Cl)ccc2Cl)n1,3.7%,-18.7%,6.7%,11.0%,?,2.9
O=C(CCS(=O)(=O)c1ccccc1)Nc1ccc(-c2nc3ccccc3s2)c(O)c1,14.6%,7.0%,3.4%,0.7%,4.4%,0.0
O=C(NNC(=O)c1ccc(F)c(S(=O)(=O)N2CCOCC2)c1)c1ccc([N+](=O)[O-])cc1,?,?,-26.5%,0.0%,?,10.5
Cc1[nH]n(-c2ccccc2)c(=O)c1C(c1ccccc1[N+](=O)[O-])C(C#N)C#N (configuration not stated),2.1%,?,13.6%,-13.2%,?,-9.2
Cc1cc(Cl)c2oc(C(=O)N3CCN(C(=O)c4ccco4)CC3)c(C)c2c1,-17.2%,16.4µM*,4.9%,-7.7%,?,-6.9
COc1ccc(-c2cc3nc(C)c(CCC(=O)N4CCN(c5ccccc5)CC4)c(C)n3n2)c(OC)c1,/,18.9%,/,/,-3.5%,/
COCC(Cc1ccccc1)NC(=O)Cn1cc(C)c(=O)[nH]c1=O (configuration not stated),0.9%,24.4%,13.1%,7.3%,11.9%,28.6
Cc1ccc([C@H]2C[C@H](n3cc(C4CC4)nn3)[C@@H](O)CN2C(=O)C2CCCCC2)cc1,4.1%,11.5%,/,-0.8%,4.0%,-15.6
N#CC1=C(N)C(C#N)(C#N)C(c2cccnc2)C2CC(c3ccccc3)CC=C12 (configuration not stated),?,16.4µM*,2.2%,-8.4%[9.24 µM],20.6µM*,4.2
O=C(NCc1cccc(Cl)c1)C1CCC(=O)N(CCN2CCOCC2)C1 (configuration not stated),5.0%,9.4%,6.8%,9.5%,-1.0%,0.0
Cn1c(CCN2CCN(c3ccccn3)CC2)nc2cc(NS(=O)(=O)c3ccc(Cl)cc3)ccc21,?,?,-22.7%,?,?,-76.3*
CCn1c(/C=C/N(C(C)=O)c2ccccc2)[n+](CCCS(=O)(=O)[O-])c2cc(Cl)c(Cl)cc21,4.3%,8.9%,3.8%,4.9%,21.9%,-23.5
COc1ccc2c(CNCCc3cccs3)c(C(=O)O)n(Cc3ccccc3C)c2c1,/,8.2µM*,/,/,5.17µM*,/
COc1ccc(S(=O)(=O)c2c(SC)nn(CC(=O)Nc3cccc(C)c3C)c2N)cc1,/,-17.0%,/,/,?,/
Cc1ccc(NC(=O)N(Cc2ccc3c(c2)OCO3)Cc2cc3cc4c(cc3[nH]c2=O)OCCO4)cc1,8.7%,18.4µM*,1.8%,3.8%,?,?
COc1ccc(C(=O)N/C(=C\c2ccc(Cl)cc2)C(=O)NCCN2CCOCC2)cc1,-1.7%,-14.7%,/,2.5%,-0.9%,-19.7
CCN(CC)CCOC(=O)c1ccc(Nc2c3c(nc4ccccc24)CCC3)cc1,/,?,/,/,18.4µM*,/

# High-throughput results from PubChem.
